In PubChem BioAssay AID1813 (Broad Institute, 2009) one finds inhibition data, which are given here for 91 molecules.

Each structure is given as a SMILES string. Hit rate of the full screen: of about 300,000 compounds, about 2,500 (0.83%) were called active. The list comes from a sample in which actives are over-represented; it also holds similar structures and randomly drawn compounds. Values without a mark were called inactive. No stated cut-off is given here; in the data, active means inhibition above about 60%; inconclusive means no clear call, values can overlap the other calls; inactive means below that.

This assay is described as follows: MLPCN primary screen, SNCA 5' untranslated region (AID 1813).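 Further: H4 neuroglioblastoma cells stably carrying SNCA 5'UTR luciferase fusion; 0% = DMSO wells and 100% = positive control.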 The following applies: alpha-synuclein 5'UTR reporter, inhibitor activity; active compounds read high; tested at 7.5 µM.
A word on the inhibition: it is the relative decrease from the control value, in per cent. Consider `CCn1c(CNC(=O)c2cc(OC)c(OC)c(OC)c2)cc2cc(C)ccc21`, for which the inhibition was -1.14%. For the molecule `CCN(CC)c1ccc(/C=N/NC(=O)c2cnccn2)c(O)c1`, the inhibition was 72.3% (active).

Take `CCOc1ccc(NC(=O)c2ccc(NC(=O)COC(=O)c3ccc(NC(=O)CC#N)cc3)cc2)cc1`: the inhibition was -88.1%. Turning to `CCc1ccc2c(c1)C1(NN=C(c3ccccc3)S1)C(=O)N2` (stereo unspecified), the inhibition is 71.7% (active). For `C=CCNC(=S)NNc1ncnc2sc3c(c12)CC(C)(C)OC3`, the inhibition was 5.75%. Regarding `CCCNC(=O)N1CCN(C(=O)NCCC)CC1`, the inhibition was 8.45%. In the case of `COc1cccc(/C=N/NC(=O)c2[nH]nc3c2CCc2ccccc2-3)c1O`, the inhibition is 76.4% (active). On to `COc1ccc(NC(=O)Cn2ncn3c(cc4ccccc43)c2=O)c(OC)c1OC`, for which the inhibition was 30%. The figure for `COc1ccc2sc(N(CCCN(C)C)C(=O)c3ccc(S(=O)(=O)N(C)C4CCCCC4)cc3)nc2c1` is -20%. The value for `COC(=O)c1scc(C)c1NC(=O)CSc1ccc(Cl)cc1` was 14.7%; that for `O=c1oc2ccccc2cc1-c1cn(-c2ccccc2)c(=S)[nH]1` was 119% (active). As for `C(=N\Nc1ccc2ccccc2n1)/c1ccc2c(c1)OCO2`, the inhibition was 88.2% (active). With `CCCC1=Nc2cc(C(=O)NCCN3CCCC3)ccc2Sc2ccccc21`, the inhibition is -14.6%. Consider `CCCCN(C)CCC(=O)Nc1ccc(Cl)cc1`, for which the inhibition is -18.3%. With `COc1ccc(-c2nn(C)c(=O)c3ccccc23)cc1CNC(=O)C1CCCCC1`, the inhibition was -1.05%. With `CC1=NN(/C(=N\c2nnc(C)s2)Nc2ccccc2)[C@H](c2ccc(C)cc2)S1`, the inhibition is -19.5%. The value for `CCc1ccc(OCC2c3cc(OC)c(OC)cc3CCN2C(C)=O)cc1` (stereo unspecified) was 0.678%; that for `CCOC(=O)c1cnc(-n2nc(C)cc2C)nc1NNc1cc(C)nc(-c2ccccc2)n1` was 105% (active); that for `CC(C)C(=O)N1CCN(c2nc(-c3ccccc3)c3c(c2C#N)CC(C)(C)OC3)CC1` was -10.5%. `CSc1nc(N(C)NC(=O)c2cccc(C)c2)c2ccccc2n1`: the inhibition was 114% (active). With `CC(C)CC[n+]1ccn(C2=C([O-])c3ccccc3C(=O)/C2=N\S(=O)(=O)c2ccccc2)c1`, the inhibition is -27.8%. On to `NS(=O)(=O)c1cccnc1Nc1cccc(Cl)c1`, for which the inhibition is -2.47%. As to `Cc1ccc(-c2cc(=O)c3ccc(Cl)cc3[nH]2)cc1`, the inhibition is -19.2%. Turning to `COc1ccc(NC(=O)/C(Cl)=C(/Cl)S(=O)Cc2ccc(C)cc2)cn1` (stereo unspecified), the inhibition was 106% (active). Consider `COc1ccc(Nc2ccc([N+](=O)[O-])cn2)cn1`, for which the inhibition was 8.18%. Regarding `Cc1cc(C)n(-c2c(F)c(F)c(COC(=O)c3ccccc3)c(F)c2F)n1`, the inhibition is 6.91%.

For `CCOc1ccc2nc(NC(=O)c3cc([N+](=O)[O-])ccc3N3CCOCC3)sc2c1`, the inhibition is 1.05%. `COc1ccc2nc(N3CCCC(O)C3)c(C#N)cc2c1` (stereo unspecified): the inhibition was -114%. The value for `COc1ccccc1NC(=O)C1=C(C)Nc2nc3ccccc3n2C1c1cccs1` (stereo unspecified) was 106% (active); that for `COc1ccccc1OC(C)C(=O)Nc1ccc(S(=O)(=O)Nc2nccs2)cc1` (stereo unspecified) was 8.93%; that for `CCN(CC)S(=O)(=O)c1ccc(-c2cn3ccc(C)cc3n2)cc1` was -169%. With `CC[C@H]1CN2CCc3cc(OC)c(OC)cc3[C@@H]2C[C@@H]1C[C@H]1NCCc2cc(OC)c(OC)cc21`, the inhibition was 109% (active). The value for `COCCCn1c(SCC(=O)NC2CCCC2)nnc1-c1ccccc1` was 4.11%; that for `Cc1cc(OCc2ccc(C(=O)Nc3ccc(C(=O)O)cc3)o2)ccc1Cl` was 32.2%; that for `COc1ccc2c(c1)cc1n2CCN=C1NN` was -27.8%. `Cc1ccc(NC(=O)COc2ccc(/C=C3/NC(=O)NC3=O)cc2)cc1`: the inhibition was 1.96%. Regarding `CN1CCN(CCCNC(=O)c2ccc(/C=C3\Oc4ccccc4N(Cc4ccc(Cl)cc4)C3=O)cc2)CC1`, the inhibition is 96.5% (active).

`Cc1cccc(NC(=O)c2nc(S(=O)(=O)Cc3ccccc3)ncc2Cl)c1`: the inhibition is 84.8% (active). `Cc1cccc(OCC(=O)NCCCNC(=O)c2ccccn2)c1`: the inhibition is 8.27%. On to `O=C(O)C1CCCCC1C(=O)N1CCN(S(=O)(=O)c2ccc(F)cc2)CC1` (stereo unspecified), for which the inhibition is -5.32%. `COc1cc2c(cc1OC)/C(=C/C(=O)c1ccc(NC(C)=O)cc1)NCC2`: the inhibition is 22.9%.

On to `COC(=O)c1sc(NC(=O)c2ccc(OC)cc2OC)nc1C`, for which the inhibition was 101% (active). The value for `CCN1CCN(C(c2cccnc2)c2cc(Cl)c3cccnc3c2O)CC1` (stereo unspecified) was -29.1%; that for `CCCCCOc1ccc(/C=C/C(=O)NCCc2nc3ccccc3[nH]2)cc1OC` was 14.1%; that for `COc1ccc(-c2cn(-c3ccc(OC)cc3)c(=S)[nH]2)cc1` was -129%.

For `COc1ccc2c3c1O[C@H]1C[C@@H](O)C=C[C@@]31CCN(C)C2`, the inhibition was 62% (active). `CSCCC(NS(=O)(=O)c1ccc2c(c1)oc(=O)n2C)C(=O)NC1CCCc2ccccc21` (stereo unspecified): the inhibition was 1.15%. In the case of `CN1c2ccc(C=O)c3c(C=O)ccc(c23)N(C)C1(C)C`, the inhibition is 67% (active). Consider `O=C(NC(Nc1nc2ccc([N+](=O)[O-])cc2s1)(C(F)(F)F)C(F)(F)F)c1ccccc1`, for which the inhibition is 94.1% (active). `CCCc1cc(=O)[nH]c(SCC(=O)OCc2ccccc2)n1`: the inhibition is 13.7%. With `Cc1cccnc1NC(=O)c1cccc(S(=O)(=O)N2CCN(c3ccc(F)cc3)CC2)c1`, the inhibition is 26.9%. For `Cc1ccc(NC(=O)Cn2nnc(C(=O)NCc3ccco3)c2N)c(C)c1`, the inhibition was -2.22%. Consider `COc1ccc(C(C)=O)cc1COc1ccc(Cl)c(C)c1`, for which the inhibition was 50.7%. In the case of `CC(Sc1nnc(COc2ccccc2)n1-c1ccccc1)C(=O)O` (stereo unspecified), the inhibition is -1.97%.

As to `Cc1nc2ccccn2c1C(=O)NN=C1CCN(C)CC1`, the inhibition is 18%. Turning to `C/C(=N\NC(=O)CC(C)C)c1c(C(F)(F)F)[nH]n(-c2nc3ccccc3s2)c1=O`, the inhibition was -51.5%. `CC12CCC(C(=O)N(c3cccc(Cl)c3)C1=O)C2(C)C` (stereo unspecified): the inhibition is 15.6%. The value for `CN(C)CCCN(C(=O)c1ccc(S(=O)(=O)N2CCCCCC2)cc1)c1nc2cc3c(cc2s1)OCCO3` was -27.7%; that for `Cc1cc(Nc2ccc(Cl)cc2)nc(N2CCOCC2)n1` was -19%. The figure for `COc1ccc(NC(=O)c2cccc3c2C(=O)N(CC2CCCO2)C3)cc1OC` (stereo unspecified) is 32.1%. The figure for `CNC(=O)C(=O)N/N=C/c1ccccn1` is 10.9%; for `COc1ccccc1C1C2=C(COC2=O)Nc2cc3c(cc21)OCO3` (stereo unspecified) it is 98.1% (active). `O=C(C[n+]1ccc2c(c1)nnn2-c1ccccc1)c1ccc(Cl)cc1`: the inhibition is 9.87%. Regarding `CCOC(=O)N1CCN(S(=O)(=O)c2ccc(C(=O)Nc3ccc(F)cc3F)cc2)CC1`, the inhibition is 69.5% (active). In the case of `Brc1ccc(-c2csc(N/N=C/c3ccc4c(c3)OCO4)n2)cc1`, the inhibition was -59.4%.

As for `Cc1cc(Nc2cc(N3CCN(C)CC3)nc(Sc3ccc(NC(=O)C4CC4)cc3)n2)n[nH]1`, the inhibition is -50.9%.

With `Cc1ccc(/C=C2\CCn3c2nc2cc(C(=O)O)ccc2c3=O)c(C)c1`, the inhibition is -20%. The figure for `Cc1ccc(CC(=O)N(C)CC(=O)N(CC(C)C)c2c(N)n(CC(C)C)c(=O)[nH]c2=O)cc1C` is 15%. On to `COCCC(=O)N1CCC(Oc2ccc(C(=O)NCc3ccon3)cc2)CC1`, for which the inhibition is -4.68%.

In the case of `CCCCn1c(CCCNC(=O)CC)nc2ccccc21`, the inhibition was -5.46%.

In the case of `Cc1ccccc1/[N+]([O-])=C/c1ccncc1`, the inhibition is 5.11%. The figure for `O=C(CNC(=O)Cc1ccccc1)NCC(=O)OCC(=O)c1ccccc1Cl` is -27.1%; for `Cc1nc2ccccc2c(=O)n1-c1ccc(F)c(NC(=O)c2cccs2)c1` it is 9.3%; for `O=[n+]1c2c(n([O-])c3cc(Br)ccc31)CCC2` it is 10.3%.

Consider `CC(=O)Nc1ccc(N2C(=O)C3C4CC(=O)C(c5ccccc54)C3C2=O)cc1` (stereo unspecified), for which the inhibition is 17.3%. The figure for `CC(C)CNC(=O)COC(=O)c1ccccc1OCC(=O)Nc1ccc(Br)cc1` is 1.89%; for `CCOc1cc(/C=C2\SC(N3CCCC(C)C3)=NC2=O)ccc1O` (stereo unspecified) it is -40.1%. With `CCc1nc2ccccc2c(C(=O)OC2CCCCC2=O)c1C` (stereo unspecified), the inhibition is 8.85%. With `Nc1nonc1-n1nnc(C(=O)N/N=C/c2c[nH]c3ccccc23)c1-c1ccccc1`, the inhibition was 1.28%. For the molecule `O=S(=O)(c1ccc(Br)cc1)N1CCC(c2nc3ccccc3[nH]2)CC1`, the inhibition was 78.3% (active). `Cc1ccccc1-c1ccc(Nc2ccc(C(=O)N3CCOCC3)cc2)nn1`: the inhibition was 10.1%.

Take `O=c1cc(-c2ccccc2)[nH]c2cc(F)ccc12`: the inhibition was 93.3% (active). For the molecule `Fc1ccc(-n2c(Cc3ccccc3)nnc2SCc2nc(-c3ccc(Cl)cc3)no2)cc1`, the inhibition was -3.62%.

For the molecule `O=C(CN1CCN(c2ccccn2)CC1)N1CCc2ccccc21`, the inhibition is -26.8%.

Regarding `Cc1cccn2c(=O)c3cc(C(=O)NCC4CCCO4)c(=N)n(Cc4ccc(F)cc4)c3nc12` (stereo unspecified), the inhibition is 9.52%. The value for `COC(=O)C1=C(C)N(c2ccc(C)cc2)/C(=C/c2ccc(O)cc2)C1=O` was -12.4%; that for `COc1ccc2[nH]c3nc(SCC(=O)NC4CC4)nnc3c2c1` was -39.5%. As to `CCc1ccc2nc(N(CCCN(C)C)C(=O)c3ccc4c(c3)OCCO4)sc2c1`, the inhibition is -34.6%. Consider `NC(=O)COC(=O)c1ccc2c(c1)C(=O)N(Cc1ccco1)C2=O`, for which the inhibition was -5.55%. Consider `O=C1CCCC2=C1C(c1cccs1)n1nc(SCc3ccccc3)nc1N2` (stereo unspecified), for which the inhibition was 37.2%. As to `CCCCCc1ccc(-c2cn(Cc3ccc4ccccc4c3)nn2)cc1`, the inhibition was -16.4%.
